Residue numbers refer to the chain shown, from its start.
Assays:
Assay in all cases: PBM; 200 nM protein, PBS
Conditions in all cases: dsDNA, one strand shown
HOXC9 [1] = target: HOXC9 (Homo sapiens, UniProt P31274 178-260, K195R)
PAX4 [2] = target: T1, PAX4 (Homo sapiens, UniProt O43316 9-242, R200K)
T1 sequence: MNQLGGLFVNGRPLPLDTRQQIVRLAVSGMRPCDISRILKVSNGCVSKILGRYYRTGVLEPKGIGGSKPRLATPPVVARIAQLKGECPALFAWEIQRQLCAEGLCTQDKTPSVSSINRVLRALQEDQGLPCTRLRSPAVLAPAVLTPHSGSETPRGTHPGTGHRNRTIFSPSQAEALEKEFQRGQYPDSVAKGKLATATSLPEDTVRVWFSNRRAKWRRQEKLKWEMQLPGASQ

PAX4 [3] = target: T2, PAX4 (Homo sapiens, UniProt O43316 9-242)
T2 sequence: T1 sequence with K192R

NKX2-6 = target: T3, NKX2-6 (Homo sapiens, UniProt A6NCS4 118-204, R150C)
T3 sequence: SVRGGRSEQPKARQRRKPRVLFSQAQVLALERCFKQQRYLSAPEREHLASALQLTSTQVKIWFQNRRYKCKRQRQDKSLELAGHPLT

HOXC9 [4] = target: HOXC9 (Homo sapiens, UniProt P31274 178-260)
Sequence of HOXC9 (Homo sapiens, UniProt P31274 178-260) (P31274 178-260): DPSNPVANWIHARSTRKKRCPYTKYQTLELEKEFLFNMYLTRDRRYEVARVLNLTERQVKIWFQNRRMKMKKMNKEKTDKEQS

PAX4 [5] = target: T4, PAX4 (Homo sapiens, UniProt O43316 9-242, R200Q)
T4 sequence: T1 sequence with K192Q

HOXC9 [6] = target: HOXC9 (Homo sapiens, UniProt P31274 178-260, R193K)
Sequence of HOXC9 (Homo sapiens, UniProt P31274 178-260, R193K) (P31274 178-260 R193K): as the sequence (P31274 178-260) above, with R16K counted along it

PAX4 [7] = target: T5, PAX4 (Homo sapiens, UniProt O43316 9-242, F177V)
T5 sequence: T1 sequence with F169V, K192R

PAX4 [8] = target: T6, PAX4 (Homo sapiens, UniProt O43316 9-242, F177Y)
T6 sequence: T1 sequence with F169Y, K192R

HOXC9 [9] = target: HOXC9 (Homo sapiens, UniProt P31274 178-260, R222W)
Sequence of HOXC9 (Homo sapiens, UniProt P31274 178-260, R222W) (P31274 178-260 R222W): as the sequence (P31274 178-260) above, with R45W counted along it

PAX4 [10] = target: T7, PAX4 (Homo sapiens, UniProt O43316 9-242, R227W)
T7 sequence: T1 sequence with K192R, R219W

HOXC10 [11] = target: HOXC10 (Homo sapiens, UniProt Q9NYD6 254-340)
Sequence of HOXC10 (Homo sapiens, UniProt Q9NYD6 254-340) (Q9NYD6 254-340): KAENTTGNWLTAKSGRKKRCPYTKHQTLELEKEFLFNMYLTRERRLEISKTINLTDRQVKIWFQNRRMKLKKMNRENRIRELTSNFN

HOXC10 [12] = target: HOXC10 (Homo sapiens, UniProt Q9NYD6 254-340, K271E)
Sequence of HOXC10 (Homo sapiens, UniProt Q9NYD6 254-340, K271E) (Q9NYD6 254-340 K271E): as the sequence (Q9NYD6 254-340) above, with K18E counted along it

ALX4 [13] = target: ALX4 (Homo sapiens, UniProt Q9H161 200-286)
Sequence of ALX4 (Homo sapiens, UniProt Q9H161 200-286) (Q9H161 200-286): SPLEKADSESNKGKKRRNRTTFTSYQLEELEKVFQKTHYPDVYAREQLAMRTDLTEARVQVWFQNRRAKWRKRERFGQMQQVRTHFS

PRRX1 [14] = target: PRRX1 (Homo sapiens, UniProt P54821 80-166, F113S)
Sequence of PRRX1 (Homo sapiens, UniProt P54821 80-166, F113S) (P54821 80-166 F113S): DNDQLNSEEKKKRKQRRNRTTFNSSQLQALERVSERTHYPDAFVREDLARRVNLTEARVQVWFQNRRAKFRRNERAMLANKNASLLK

ALX4 [15] = target: ALX4 (Homo sapiens, UniProt Q9H161 200-286, Q225E)
Sequence of ALX4 (Homo sapiens, UniProt Q9H161 200-286, Q225E) (Q9H161 200-286 Q225E): as the sequence (Q9H161 200-286) above, with Q26E counted along it

ALX1 [16] = target: ALX1 (Homo sapiens, UniProt Q15699 118-204, L144V)
Sequence of ALX1 (Homo sapiens, UniProt Q15699 118-204, L144V) (Q15699 118-204 L144V): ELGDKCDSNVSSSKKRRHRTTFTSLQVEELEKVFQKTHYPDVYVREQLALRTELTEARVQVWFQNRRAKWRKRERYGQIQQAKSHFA

ALX3 [17] = target: ALX3 (Homo sapiens, UniProt O95076 139-225, N203Q)
Sequence of ALX3 (Homo sapiens, UniProt O95076 139-225, N203Q) (O95076 139-225 N203Q): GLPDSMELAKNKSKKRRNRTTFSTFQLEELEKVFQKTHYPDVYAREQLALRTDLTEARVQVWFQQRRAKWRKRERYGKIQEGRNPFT

ALX1 [18] = target: ALX1 (Homo sapiens, UniProt Q15699 118-204, L144R)
Sequence of ALX1 (Homo sapiens, UniProt Q15699 118-204, L144R) (Q15699 118-204 L144R): as the sequence (Q15699 118-204 L144V) above, with V27R counted along it

ALX3 [19] = target: ALX3 (Homo sapiens, UniProt O95076 139-225)
Sequence of ALX3 (Homo sapiens, UniProt O95076 139-225) (O95076 139-225): as the sequence (O95076 139-225 N203Q) above, with Q65N counted along it

PROP1 [20] = target: PROP1 (Homo sapiens, UniProt O75360 56-141)
Sequence of PROP1 (Homo sapiens, UniProt O75360 56-141) (O75360 56-141): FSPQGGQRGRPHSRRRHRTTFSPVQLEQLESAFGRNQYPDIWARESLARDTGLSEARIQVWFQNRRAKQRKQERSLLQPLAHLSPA

PROP1 [21] = target: PROP1 (Homo sapiens, UniProt O75360 56-141, R99H)
Sequence of PROP1 (Homo sapiens, UniProt O75360 56-141, R99H) (O75360 56-141 R99H): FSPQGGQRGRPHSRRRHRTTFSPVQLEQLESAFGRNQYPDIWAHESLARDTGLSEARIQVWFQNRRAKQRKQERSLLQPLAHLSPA

ALX3 [22] = target: ALX3 (Homo sapiens, UniProt O95076 139-225, L168Q)
Sequence of ALX3 (Homo sapiens, UniProt O95076 139-225, L168Q) (O95076 139-225 L168Q): as the sequence (O95076 139-225 N203Q) above, with L30Q, Q65N counted along it

ALX3 [23] = target: ALX3 (Homo sapiens, UniProt O95076 139-225, L168V)
Sequence of ALX3 (Homo sapiens, UniProt O95076 139-225, L168V) (O95076 139-225 L168V): as the sequence (O95076 139-225 N203Q) above, with L30V, Q65N counted along it

PROP1 [24] = target: PROP1 (Homo sapiens, UniProt O75360 56-141, F88S)
Sequence of PROP1 (Homo sapiens, UniProt O75360 56-141, F88S) (O75360 56-141 F88S): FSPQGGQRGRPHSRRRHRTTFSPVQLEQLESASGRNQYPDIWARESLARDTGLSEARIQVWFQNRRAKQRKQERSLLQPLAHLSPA

ALX3 [25] = target: ALX3 (Homo sapiens, UniProt O95076 139-225, N203S)
Sequence of ALX3 (Homo sapiens, UniProt O95076 139-225, N203S) (O95076 139-225 N203S): as the sequence (O95076 139-225 N203Q) above, with Q65S counted along it

PRRX1 [26] = target: PRRX1 (Homo sapiens, UniProt P54821 80-166)
Sequence of PRRX1 (Homo sapiens, UniProt P54821 80-166) (P54821 80-166): as the sequence (P54821 80-166 F113S) above, with S34F counted along it

HOXA7 [27] = target: HOXA7 (Homo sapiens, UniProt P31268 116-202)
Sequence of HOXA7 (Homo sapiens, UniProt P31268 116-202) (P31268 116-202): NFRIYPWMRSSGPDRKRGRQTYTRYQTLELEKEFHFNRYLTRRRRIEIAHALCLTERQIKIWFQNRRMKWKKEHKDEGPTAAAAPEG

HOXA7 [28] = target: HOXA7 (Homo sapiens, UniProt P31268 116-202, W177C)
Sequence of HOXA7 (Homo sapiens, UniProt P31268 116-202, W177C) (P31268 116-202 W177C): as the sequence (P31268 116-202) above, with W62C counted along it

HOXA4 [29] = target: HOXA4 (Homo sapiens, UniProt Q00056 201-287, W262R)
Sequence of HOXA4 (Homo sapiens, UniProt Q00056 201-287, W262R) (Q00056 201-287 W262R): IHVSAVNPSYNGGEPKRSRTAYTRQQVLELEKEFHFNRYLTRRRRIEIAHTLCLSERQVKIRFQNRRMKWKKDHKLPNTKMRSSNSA

HOXA4 [30] = target: HOXA4 (Homo sapiens, UniProt Q00056 201-287)
Sequence of HOXA4 (Homo sapiens, UniProt Q00056 201-287) (Q00056 201-287): as the sequence (Q00056 201-287 W262R) above, with R62W counted along it

HOXA4 [31] = target: HOXA4 (Homo sapiens, UniProt Q00056 201-287, W262F)
Sequence of HOXA4 (Homo sapiens, UniProt Q00056 201-287, W262F) (Q00056 201-287 W262F): as the sequence (Q00056 201-287 W262R) above, with R62F counted along it

Sequence of HOXC9 (Homo sapiens, UniProt P31274 178-260, K195R) (P31274 178-260 K195R): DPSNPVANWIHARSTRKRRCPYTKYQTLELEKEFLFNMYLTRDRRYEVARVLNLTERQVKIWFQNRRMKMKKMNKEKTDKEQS

CCGGGAGC was tested, and the binding signal (HOXC9 [1]) was 9.52 upbm affinity estimate (log intensity, higher = more binding, comparable within an allelic series), the binding signal (PAX4 [2]) was 9.29 upbm affinity estimate (log intensity, higher = more binding, comparable within an allelic series) and the binding signal (PAX4 [3]) was 9.27 upbm affinity estimate (log intensity, higher = more binding, comparable within an allelic series). For the same sequence, the binding signal (NKX2-6) was 9.24 upbm affinity estimate (log intensity, higher = more binding, comparable within an allelic series), the binding signal (HOXC9 [4]) was 9.61 upbm affinity estimate (log intensity, higher = more binding, comparable within an allelic series) and the binding signal (PAX4 [5]) was 9.33 upbm affinity estimate (log intensity, higher = more binding, comparable within an allelic series). The binding signal (HOXC9 [6]) was 9.49 upbm affinity estimate (log intensity, higher = more binding, comparable within an allelic series), the binding signal (PAX4 [7]) was 9.16 upbm affinity estimate (log intensity, higher = more binding, comparable within an allelic series) and the binding signal (PAX4 [8]) was 9.2 upbm affinity estimate (log intensity, higher = more binding, comparable within an allelic series). The binding signal (HOXC9 [9]) was 9.58 upbm affinity estimate (log intensity, higher = more binding, comparable within an allelic series) and the binding signal (PAX4 [10]) was 9.25 upbm affinity estimate (log intensity, higher = more binding, comparable within an allelic series).
For GGTAATAA, the binding signal (HOXC9 [1]) was 12.4 upbm affinity estimate (log intensity, higher = more binding, comparable within an allelic series), the binding signal (HOXC10 [11]) was 12.2 upbm affinity estimate (log intensity, higher = more binding, comparable within an allelic series) and the binding signal (HOXC9 [4]) was 12.6 upbm affinity estimate (log intensity, higher = more binding, comparable within an allelic series). For the same sequence, the binding signal (HOXC9 [6]) was 12.5 upbm affinity estimate (log intensity, higher = more binding, comparable within an allelic series), the binding signal (HOXC10 [12]) was 11.9 upbm affinity estimate (log intensity, higher = more binding, comparable within an allelic series) and the binding signal (HOXC9 [9]) was 10.9 upbm affinity estimate (log intensity, higher = more binding, comparable within an allelic series).
With TAATTTAA the binding signal (HOXC9 [1]) was 12.2 upbm affinity estimate (log intensity, higher = more binding, comparable within an allelic series), the binding signal (ALX4 [13]) was 13.7 upbm affinity estimate (log intensity, higher = more binding, comparable within an allelic series) and the binding signal (PAX4 [2]) was 11.7 upbm affinity estimate (log intensity, higher = more binding, comparable within an allelic series). The binding signal (PRRX1 [14]) was 11.2 upbm affinity estimate (log intensity, higher = more binding, comparable within an allelic series), the binding signal (PAX4 [3]) was 12.2 upbm affinity estimate (log intensity, higher = more binding, comparable within an allelic series) and the binding signal (ALX4 [15]) was 12.7 upbm affinity estimate (log intensity, higher = more binding, comparable within an allelic series). For the same sequence, the binding signal (HOXC9 [4]) was 12.2 upbm affinity estimate (log intensity, higher = more binding, comparable within an allelic series), the binding signal (ALX1 [16]) was 11.4 upbm affinity estimate (log intensity, higher = more binding, comparable within an allelic series) and the binding signal (ALX3 [17]) was 8.49 upbm affinity estimate (log intensity, higher = more binding, comparable within an allelic series). For the same sequence, the binding signal (PAX4 [5]) was 11.9 upbm affinity estimate (log intensity, higher = more binding, comparable within an allelic series), the binding signal (HOXC9 [6]) was 12.2 upbm affinity estimate (log intensity, higher = more binding, comparable within an allelic series) and the binding signal (ALX1 [18]) was 11.1 upbm affinity estimate (log intensity, higher = more binding, comparable within an allelic series). For the same sequence, the binding signal (PAX4 [7]) was 10.6 upbm affinity estimate (log intensity, higher = more binding, comparable within an allelic series), the binding signal (ALX3 [19]) was 12.4 upbm affinity estimate (log intensity, higher = more binding, comparable within an allelic series) and the binding signal (PAX4 [8]) was 11 upbm affinity estimate (log intensity, higher = more binding, comparable within an allelic series). For the same sequence, the binding signal (PROP1 [20]) was 11 upbm affinity estimate (log intensity, higher = more binding, comparable within an allelic series), the binding signal (PROP1 [21]) was 10.6 upbm affinity estimate (log intensity, higher = more binding, comparable within an allelic series) and the binding signal (ALX3 [22]) was 10.2 upbm affinity estimate (log intensity, higher = more binding, comparable within an allelic series). For the same sequence, the binding signal (HOXC9 [9]) was 10.9 upbm affinity estimate (log intensity, higher = more binding, comparable within an allelic series), the binding signal (ALX3 [23]) was 9.7 upbm affinity estimate (log intensity, higher = more binding, comparable within an allelic series) and the binding signal (PROP1 [24]) was 7.76 upbm affinity estimate (log intensity, higher = more binding, comparable within an allelic series). For the same sequence, the binding signal (PAX4 [10]) was 10.9 upbm affinity estimate (log intensity, higher = more binding, comparable within an allelic series), the binding signal (ALX3 [25]) was 8.64 upbm affinity estimate (log intensity, higher = more binding, comparable within an allelic series) and the binding signal (PRRX1 [26]) was 13.3 upbm affinity estimate (log intensity, higher = more binding, comparable within an allelic series).
In the case of AGCAGCCC, the binding signal (HOXC9 [1]) is reported as 9.76 upbm affinity estimate (log intensity, higher = more binding, comparable within an allelic series), the binding signal (HOXA7 [27]) is reported as 8.64 upbm affinity estimate (log intensity, higher = more binding, comparable within an allelic series) and the binding signal (HOXC9 [4]) is reported as 9.83 upbm affinity estimate (log intensity, higher = more binding, comparable within an allelic series). For the same sequence, the binding signal (ALX3 [17]) was 7.76 upbm affinity estimate (log intensity, higher = more binding, comparable within an allelic series), the binding signal (HOXC9 [6]) was 9.78 upbm affinity estimate (log intensity, higher = more binding, comparable within an allelic series) and the binding signal (ALX3 [19]) was 7.62 upbm affinity estimate (log intensity, higher = more binding, comparable within an allelic series). For the same sequence, the binding signal (ALX3 [22]) was 7.67 upbm affinity estimate (log intensity, higher = more binding, comparable within an allelic series), the binding signal (HOXC9 [9]) was 9.61 upbm affinity estimate (log intensity, higher = more binding, comparable within an allelic series) and the binding signal (ALX3 [23]) was 7.75 upbm affinity estimate (log intensity, higher = more binding, comparable within an allelic series). The binding signal (HOXA7 [28]) was 8.34 upbm affinity estimate (log intensity, higher = more binding, comparable within an allelic series) and the binding signal (ALX3 [25]) was 7.72 upbm affinity estimate (log intensity, higher = more binding, comparable within an allelic series).
In the case of AGTCTTTA, the binding signal (HOXA4 [29]) is reported as 10.2 upbm affinity estimate (log intensity, higher = more binding, comparable within an allelic series), the binding signal (HOXA4 [30]) is reported as 11.2 upbm affinity estimate (log intensity, higher = more binding, comparable within an allelic series) and the binding signal (HOXA4 [31]) is reported as 10.4 upbm affinity estimate (log intensity, higher = more binding, comparable within an allelic series).

— publication PMC11006913
